Laboratory results published in PubChem BioAssay (EPA / NIEHS).
Results filed as inconclusive are left out. The source made the active and inactive calls. The calls were made as follows: active = hit-call score of the fitted dose curve at least 0.9, where 1 is the maximum; inconclusive = response in the unintended direction; inactive = score below 0.9.

Molecular target: Cellular tumor antigen p53 (Homo sapiens) (UniProt P04637)
Test: TOX21_p53_BLA_p4_ratio: Tox21 HCT-116 p53 Agonism Beta-lactamase Assay, Ratio, Phase 4 (AID 2283601)
Summary of the method: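 HCT116 cells carrying an inducible beta-lactamase reporter were plated at 4000 cells/well, rested 5 h, then exposed to compounds in DMSO (217-fold dilution) for 16 h at 37C. CCF4-AM substrate was loaded 2 h at room temperature; 460/530 nm emission ratio scored gain-of-signal versus DMSO.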

Chain of Cellular tumor antigen p53 (Homo sapiens) (P04637 whole entry, looked up): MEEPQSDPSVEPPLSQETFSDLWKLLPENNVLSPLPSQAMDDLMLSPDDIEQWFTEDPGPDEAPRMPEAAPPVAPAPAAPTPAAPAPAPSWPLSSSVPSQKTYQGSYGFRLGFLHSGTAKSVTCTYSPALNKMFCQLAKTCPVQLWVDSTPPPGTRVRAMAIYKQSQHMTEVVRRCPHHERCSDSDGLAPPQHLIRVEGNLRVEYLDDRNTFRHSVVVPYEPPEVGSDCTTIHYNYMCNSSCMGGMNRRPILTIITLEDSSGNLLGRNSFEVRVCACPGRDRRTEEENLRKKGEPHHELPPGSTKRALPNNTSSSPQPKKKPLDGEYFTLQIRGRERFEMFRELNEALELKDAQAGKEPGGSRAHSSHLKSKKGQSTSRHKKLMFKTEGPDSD

Row | Structure (SMILES) | outcome
1 | CC(=O)OCC(=O)[C@H]1CC[C@H]2[C@@H]3CC[C@H]4C[C@H](O)CC[C@]4(C)[C@H]3C(=O)C[C@]12C | inactive
2 | COc1cccc(C(=O)CCN[C@@H](C)[C@H](O)c2ccccc2)c1 | inactive
3 | C[C@]12N[C@H](Cc3ccccc31)c1ccccc12 | inactive
4 | CC(C)NCC(O)c1ccc([N+](=O)[O-])cc1 (stereo not drawn) | inactive
5 | COc1cc(C[C@H](C)N)c(OC)cc1Br | inactive
6 | CCN(CC)C(=O)[C@@H]1C=C2c3cccc4[nH]cc(c34)C[C@H]2N(C)C1 | inactive
7 | CC(=O)[C@H]1CC[C@H]2[C@@H]3CC[C@H]4C[C@](C)(O)CC[C@]4(C)[C@H]3CC[C@]12C | inactive
8 | CCBr | inactive
9 | CC[C@H]1[C@@H]2C[C@H]3[C@@H]4N(C)c5ccccc5[C@]45C[C@@H](C2C5O)N3[C@@H]1O (stereo partly drawn) | inactive
10 | CC(=O)OC1(c2ccccc2)CCN(CCc2ccccc2)CC1 | inactive
11 | COC(=O)[C@H]1[C@@H](OC(=O)c2ccccc2)C[C@@H]2CC[C@H]1N2C | inactive
12 | CCC(=O)O[C@](Cc1ccccc1)(c1ccccc1)[C@H](C)CN(C)C | inactive
13 | FC(F)OC(F)(F)C(F)Cl (stereo not drawn) | inactive
14 | CCOP(=S)(OCC)Oc1cc(C)nc(N(CC)CC)n1 | inactive
15 | O=C1c2ccccc2C(=O)c2ccccc21 | inactive
16 | c1ccc(C2CC2)c(OCC2=NCCN2)c1 | inactive
17 | c1ccccc1 | inactive
18 | CNCC(O)c1ccc(O)cc1 (stereo not drawn) | inactive
19 | O=C(O)CBr | inactive
20 | CCCC[P+](CC)(CCCC)CCCC (tested in a mixture with another compound) | inactive
21 | COC1=CC(=O)O[C@@H](CCc2ccccc2)C1 | inactive
22 | O=C(Cl)OCc1ccccc1 | inactive
23 | COc1cc(CC(C)N)c(OC)cc1Br (stereo not drawn) | inactive
24 | CC(C)(C)NCC(O)c1cc(Cl)c(N)c(C(F)(F)F)c1 (stereo not drawn) | inactive
25 | II | inactive
26 | NCc1cccnc1 | inactive
27 | OC(c1ccccc1)(c1ccccc1)C1CN2CCC1CC2 (stereo not drawn) | inactive
28 | Clc1c(Cl)c(Cl)c(Cl)c(Cl)c1Cl | inactive
